Consider nine molecules from PubChem BioAssay (NCI).

This is part of a sample that, as a whole, favours compounds with a hit. Of some 83,000 tested, about 20% had one in any assay.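 How to read the values: 0–100, growth inhibition (40 = 60% inhibited); 0, no net growth; -100 to 0, cell death (-40 = 40% of starting cells died; -100 = all dead).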 Unmarked numbers belong to inactive results. Activity calls are given as the source filed them. The calls were made as follows: active = growth percent below 10; inactive = the rest.

Assay in all cases: NCI-60 one-dose screen, 48 h (100 = growth as untreated, 0 = no growth, -100 = all killed)
Common to all, as to conditions: 10 µM

Experiment [1] relates to RPMI-8226 leukemia.
Experiment [2] has as its system OVCAR-8 ovarian.
Experiment [3] concerns OVCAR-5 ovarian.
Experiment [4] relates to OVCAR-4 ovarian.
Experiment [5] concerns IGROV1 ovarian.
Experiment [6] has as its system OVCAR-3 ovarian.
For experiment [7], the system named is HS 578T breast.
Experiment [8] relates to NCI/ADR-RES ovarian.
For experiment [9], the system named is BT-549 breast.
The test system of experiment [10] is MDA-MB-435 melanoma.
Experiment [11] relates to SW-620 colon.
Experiment [12] concerns MCF7 breast.
The test system of experiment [13] is HCT-116 colon.
For experiment [14], the system named is HCC-2998 colon.
Experiment [15] deals with KM12 colon.
Experiment [16] concerns T-47D breast.
Experiment [17] concerns SK-OV-3 ovarian.

Regarding `N#Cc1cccc(OCc2nc(N)nc(N)c2-c2ccc(Cl)c(Cl)c2)c1`, the growth in [1] was 60.1%; in [2], 19.3%; in experiment [3] it was 35.6%; in experiment [4], 88.3%; in experiment [5], 17.8%; in experiment [6], 38.5%. The growth in experiment [7] was 49.7%; in [8] it was 34.1%; in [9] it was 40.1%; in experiment [10], 21.3%; in [11] it was 17.9%; in [12], 28.5%. In addition, the growth in experiment [13] was 12.1%; in [14] it was 29.8%; in [15], 25.2%.

On to `COc1ccc(C2=NN(C(=O)c3ccc(S(C)(=O)=O)cc3)C(c3ccc(OC)c(OC)c3)C2)c(OC)c1` (stereo unspecified), for which the growth in experiment [1] was 110%; in [2], 108%; in experiment [3] it was 107%; in [4], 106%; in experiment [5] it was 106%; in experiment [6], 99.9%. Moreover, the growth was 101% in experiment [7]; 107% in experiment [8]; 74.8% in [16]; 108% in [10]; 105% in [11]; 98.7% in experiment [12]. Moreover, the growth is 82.7% in [13], 102% in experiment [14] and 100% in [15].

As for `COc1ccc(-c2cc(/C=C/C(=O)c3cc(OC)c(OC)c(OC)c3)[nH]n2)cc1OC`, the growth is -39.1% (active) in experiment [1]; -17.1% (active) in experiment [2]; 17.5% in [3]; -51.6% (active) in [4]; -9.4% (active) in experiment [5]; -17.5% (active) in experiment [6]. The growth is 71% in experiment [7]; 12.3% in experiment [8]; -14% (active) in experiment [16]; 4.69% (active) in experiment [10]; -65.6% (active) in experiment [11]; -9.93% (active) in experiment [12]. In addition, the growth in [13] is -46.5% (active); in [14], -75.7% (active); in experiment [15], -61.6% (active).

As to `Nc1nc(Nc2ccccc2)n[nH]1`, the growth in [1] was 97%; in [2] it was 98.1%; in [3], 103%; in experiment [4], 103%; in experiment [5] it was 97.7%; in experiment [6], 119%. Further, the growth in experiment [7] is 119%; in [8], 96.6%; in experiment [16], 91.7%; in experiment [9], 88.8%; in experiment [10] it was 99.2%; in experiment [11], 107%. For the same molecule, the growth was 95.8% in [12], 97.7% in experiment [13], 98.1% in [14] and 107% in [15].

In the case of `COc1cc(-c2nnc(-c3c(-c4ccc(F)cc4)nc4ccccn34)o2)cc(OC)c1OC`, the growth in experiment [1] was 71.9%; in experiment [2], 46.6%; in experiment [3] it was 95.6%; in experiment [4] it was 69.5%; in experiment [5], 119%; in experiment [6] it was 75.1%. Besides, the growth was 68.1% in [7]; 61.6% in [8]; 53.1% in experiment [16]; 66.1% in [9]; 93.5% in experiment [10]; 90% in [11]. Moreover, the growth in experiment [12] is 73.3%; in experiment [13], 34.1%; in [14] it was 105%; in [15], 81.7%.

For the molecule `NC(=S)N=Nc1c(O)c2ccccc2c2ccccc12`, the growth in [1] is 58.7%; in experiment [2] it was 36%; in [3] it was 107%; in [4], 73.6%; in experiment [5], 68.9%; in experiment [6], 29.9%. The growth in experiment [7] was 62%; in [8] it was 27.1%; in experiment [16] it was 68.3%; in experiment [9] it was 49.5%; in [10], -85.5% (active); in experiment [11], 47%. Besides, the growth in experiment [12] is 24.5%; in experiment [13] it was 32%; in experiment [14], 98.6%; in [15] it was 92%.

On to `O=C1Nc2ccccc2C1=NC1CCCCC1`, for which the growth is 103% in experiment [1]; 98.1% in experiment [2]; 106% in experiment [3]; 96.3% in experiment [4]; 88.5% in experiment [5]; 103% in experiment [6]. Besides, the growth in [7] is 116%; in experiment [8] it was 103%; in [16] it was 83.1%; in experiment [9], 96.1%; in experiment [10], 106%; in experiment [11], 105%. Also, the growth in experiment [12] is 98%; in experiment [13] it was 105%; in [14], 107%; in experiment [15], 95.9%.

For `Cc1cc(=O)[nH]c(N/N=C/c2ccccc2O)n1`, the growth was 68.6% in experiment [1]; 83.3% in [2]; 95.2% in [3]; 22.4% in experiment [4]; 59.6% in [5]; 6.7% (active) in experiment [6]. Also, the growth in [7] was 104%; in [8], 16.3%; in [16], 48.7%; in [9], 101%; in [10], 72.1%; in experiment [11] it was 56.5%. For the same molecule, the growth in experiment [12] is 4.95% (active); in [13], 8.06% (active); in experiment [14], 54.3%; in experiment [15] it was 51.2%.

`COc1cc(Cc2cc(-c3ccc(Cl)cc3)n[nH]c2=O)ccc1O`: the growth was 47.9% in experiment [1]; 92.6% in experiment [2]; 115% in [3]; 98.6% in experiment [17]; 112% in experiment [5]; 96.1% in experiment [6]. The growth was 73.2% in experiment [7]; 126% in experiment [8]; 91% in experiment [16]; 95.2% in experiment [9]; 110% in [10]; 109% in experiment [11]. The growth in [12] is 87.2%; in experiment [13] it was 101%; in experiment [14], 131%; in experiment [15], 105%.
